Assay outcomes as filed in PubChem.
This is a sample that favours compounds with a hit; in the whole collection about 3.7% have one here.
ATXN2 expr inh – ATXN2 expression inhibition | HEK-293 ATXN2-luciferase reporter, luminescence, 24 h | Potency, µM (top dose mostly 57 µM), for the others: top-dose activity change, negative = inhibition, actives largely listed as inhibitors | hit rate 0.72% among 360,000; note: % is set by controls: 0 for no effect and ±100 for the full control effect; nearly all actives have a fitted effect of over 55% in size
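qHTS (up to 57 uM final) was run with 24 h compound exposure of reporter cells at 37 °C. Each well was multiplexed: SteadyGlo luminescence measured ATXN2-luciferase expression after a fluorogenic Gly-Phe-AFC viability readout (25 uM final).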
HepG2 viability – kills HepG2 cells in TGF-b inhibitor counter-screen; HepG2 CAGA-GFP viability, ATP luminescence, 18 h; hit rate 0.76% among 410,000; AID 588856; Potency, µM (top dose mostly 46.1 µM), inactives show at the top dose activity change, negative = cytotoxicity, hits mostly cytotoxic
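HepG2 CAGA-GFP cells (1000/well, DMEM with 1% FBS) received compound, then TGF-beta at 500 pg/mL final, and were incubated 18 hours at 37 degrees C. Viability was read by CellTiter-Glo luminescence. Media-only wells were set as complete cell-killing and DMSO as no toxicity.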
GLP1R ag – agonists of human GLP-1 receptor. HEK293 GLP-1R CRE-luciferase, luminescence, 4-6 h; cells express a hypersensitive GLP-1R form. hit rate 0.007% among 380,000. AID 624172. Potency, µM (series often up to 45.6 µM), inactives show at the highest dose activation, hits mostly activators. P43220; note: % of control where 0% means no effect
Target sequence (P43220 whole entry, looked up): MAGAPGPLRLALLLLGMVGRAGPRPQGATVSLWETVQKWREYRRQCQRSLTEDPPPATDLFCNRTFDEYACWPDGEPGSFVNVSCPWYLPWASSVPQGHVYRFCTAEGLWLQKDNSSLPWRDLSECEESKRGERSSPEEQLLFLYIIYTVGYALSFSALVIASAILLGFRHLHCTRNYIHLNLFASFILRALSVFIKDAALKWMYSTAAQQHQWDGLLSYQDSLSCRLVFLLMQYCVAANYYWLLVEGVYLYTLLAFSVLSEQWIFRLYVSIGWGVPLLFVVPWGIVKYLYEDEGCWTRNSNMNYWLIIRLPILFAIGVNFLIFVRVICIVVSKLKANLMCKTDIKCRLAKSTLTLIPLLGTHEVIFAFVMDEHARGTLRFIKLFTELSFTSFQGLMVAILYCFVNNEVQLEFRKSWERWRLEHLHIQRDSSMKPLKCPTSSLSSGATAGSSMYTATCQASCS
TGFb SMAD3 inh – inhibitors of TGF-b signaling; HepG2 CAGA-GFP TGF-b/SMAD3 reporter, GFP fluorescence, 18 h; TGF-beta stimulated, 500 pg/mL final; Potency, µM (highest dose often 46.1 µM), inactives show at the top dose activity, negative = inhibition, hits mostly inhibitors; hit rate 1.2% among 410,000; AID 588855; note: % is set by controls: 0 for no effect and ±100 for the full control effect; nearly all actives have a fitted effect of over 65% in size
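TGF-beta reporter screen: HEPG2 CAGA-GFP, 1% FBS, 500 pg/mL TGF-beta final, 18 h; per-cell GFP summed per well; curves fitted and categorized by class.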
S2 tox – viability counter-screen for ATXN expression inhibitors; S2 cells (HEK-293 line with an ATXN2-luciferase reporter) viability, CellTiter-Fluor protease fluorescence, 24 h; Potency, µM (top dose mostly 56.7 µM), most hits filed as cytotoxic; hit rate 0.49% among 400,000; note: nearly all actives have a fitted effect of over 40% in size
GLP1R inv ag – GLP-1 receptor (human) inverse agonism | AID 624417 | P43220 | Potency, µM (highest dose often 38.3 µM), inactives show top-dose activity change, negative = inhibition, actives largely listed as inhibitors | hit rate 1.6% among 410,000 | HEK293 GLP-1R CRE-luciferase, luminescence, 24 h; GLP-1R form is constitutively active; note: % is set by controls: 0 for no effect and ±100 for the full control effect; nearly all actives have a fitted effect of over 55% in size
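Stable HEK293 clone (constitutively active GLP-1R + cAMP-response luciferase); 200 cells/uL plated, 12 h pre-culture, compound 24 hr, 37 deg C/5% CO2; detection reagent 12 min RT; luminescence.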
* = called active by the depositor; i = inactive; ? = inconclusive; · = no result given; [ ] = another dose, or the depositor's remark. Calls come from the whole dose curve; as a rule, active = well fitted curve in the direction sought with a large enough effect; inconclusive = small, poorly fitted or top-dose-only effect, or another doubt; inactive = no such curve, though single readings can be large; an effect the other way counts as inactive or inconclusive. Potency is the fitted concentration of half-maximal effect.

SMILES	ATXN2 expr inh	HepG2 viability	GLP1R ag	TGFb SMAD3 inh	S2 tox	GLP1R inv ag
CCOC(=O)c1c(C)[nH]c(C)c1S(=O)(=O)N1CCCC(C(=O)N2CCN(c3cccc(Cl)c3)CC2)C1 (stereo not drawn)	-1%	-20%	·	?	i	12%
CCN(CC)CCN(C)C(=O)c1ccc(-c2ccccc2)nc1N(C)C	·	·	·	·	i	·
O=C1C(=C(O)c2ccccc2)C(=O)c2ccccc21	-2%	-13%	4%	113%	i	12%
Cc1ccc(C)c(NC(=O)c2cc(S(=O)(=O)NCCC3=CCCCC3)ccc2F)c1	·	-20%	·	?	·	?
CN(C)c1ccc(/C=C/c2ccnc3c(Cl)ccc(Cl)c23)cc1	·	-7%	·	51%	·	·
Cc1cc(C)n(CCC(=O)N/N=C/c2c(O)ccc3ccccc23)n1	·	-34%	-7%	?	10µM*	?
CCCCOc1cc(NCc2ccccc2)c2ncn(C(C)C)c2c1	-39%	-54%	12%	18µM*	?	?
CCCCCCn1c(=O)n2n(c1=O)[C@@H]1CN(S(=O)(=O)c3ccc(C)cc3)C[C@]1(O)[C@@H](OC(=O)NCc1ccccc1F)C2	?	7.9µM*	0%	13µM*	·	?
CC/C(=N\NC(=O)OC)c1ccc(OC(F)F)cc1	-20%	10µM*	-1%	3%	i	0%
Clc1ccccc1-c1nnc(SCc2nc(-c3ccccc3)no2)n1-c1ccccc1	?	-28%	·	?	?	10µM*
O=C(CN1C(=O)c2ccccc2S1(=O)=O)Nc1ncc(Cl)cc1Cl	5µM*	3%	-1%	18%	i	?
Brc1ccc(/C=N/Nc2ccccc2)cc1	19%	-12%	1%	-14%	i	4.5µM*
Cc1ccnc(NC(=O)CCC(=O)c2cccs2)c1	?	-113%	-5%	-3%	i	5.6µM*
CCc1c(C)sc2c1CCN(C(=O)Nc1ccc(F)c(Cl)c1)C2c1ccc(F)cc1 (stereo not drawn)	?	-54%	·	?	?	?
O=C(NCCn1c(C(F)(F)F)nc2ccccc21)[C@H]1CCCN1c1nc(CN2CCCCC2)cs1	11%	-10%	2%	-18%	i	16%
CCCc1cc(-c2nc(N)ncc2-c2csc(C)n2)c(O)cc1OC	·	7%	16%	5%	?	17%
[O-]/C(=C(\C(=S)Nc1ccc(SC(F)F)cc1)[n+]1ccccc1)c1ccc(Cl)cc1Cl	-36%	-28%	5%	-29%	?	1.1µM*
CC(C)(C)c1ccc(CN(Cc2ccccc2)C(c2ccccn2)c2nnnn2C(C)(C)C)cc1 (stereo not drawn)	-27%	-11%	-11%	-2%	i	3.2µM*
CCN(CC)C(=O)c1sc(NC(=O)Cc2cccs2)c(C#N)c1C	1%	-1%	0%	-1%	i	3%
CN(C)CCCN(C(=O)/C=C/c1cccs1)c1nc2c(F)cccc2s1	?	13µM*	-1%	18µM*	?	-54%
Cc1c(C)c2cc(Cl)c(OCC(=O)Nc3ccccn3)cc2oc1=O	·	0%	2%	-6%	i	9%
CCN(c1ccccc1)S(=O)(=O)c1cccc(C(=O)NCC(c2ccco2)N2CCCCC2)c1 (stereo not drawn)	-32%	-5%	8%	-3%	?	?
CC(C)(C)n1ncc2c(=O)n(Cc3cc(F)ccc3Cl)cnc21	·	-1%	·	-3%	·	·
C=CCN1C(=O)/C(=C/c2ccc(OC(C)=O)c(OCC)c2[N+](=O)[O-])SC1=S	?	-54%	-1%	7.1µM*	·	?
CCCCCn1cc2c(c1-c1ccc(Cl)cc1)c(=O)n(C)c(=O)n2C	·	-7%	·	0%	·	-1%
COc1cccc(-n2nnnc2S(C)(=O)=O)c1	?	-101%	-5%	?	28µM*	?
Cc1ccccc1CN(C)C(C)C(=O)Nc1ccccc1F (stereo not drawn)	-24%	-41%	14%	?	i	8.9µM*
